Holding throughout (format): functional
Assay [1] has as its target Solute carrier family 2, facilitated glucose transporter member 1 (Homo sapiens) (UniProt P11166). The experiment in a line: ST_JUDE_LEISH: Cytotoxicity at 2uM final concentration against transgenic Leishmania Mexicana promastigotes LmGLUT1 that are glucose transport deficient and complemented with the human glucose transporter GLUT1. Activity is measured by DNA content using SYBR green in vitro.

In assay [2] the target is Hexose transporter 1 (Plasmodium falciparum) (UniProt O97467). The experiment in a line: ST_JUDE_LEISH: Cytotoxicity at 2uM final concentration against transgenic Leishmania Mexicana promastigotes LmPfHT that are glucose transport deficient and complemented with the Plasmodium falciparum hexose transporter. Activity is measured by DNA content using SYBR green in vitro.

In assay [3] the target is Glucose transporter (Leishmania mexicana) (UniProt O61059). Kind of assay: ST_JUDE_LEISH: Cytotoxicity at 2uM final concentration against transgenic Leishmania Mexicana promastigotes LmGT2 that are glucose transport deficient and complemented with the L. Mexicana glucose transporter 2. Activity is measured by DNA content using SYBR green in vitro.

Sequence of Solute carrier family 2, facilitated glucose transporter member 1 (Homo sapiens) (P11166 whole entry): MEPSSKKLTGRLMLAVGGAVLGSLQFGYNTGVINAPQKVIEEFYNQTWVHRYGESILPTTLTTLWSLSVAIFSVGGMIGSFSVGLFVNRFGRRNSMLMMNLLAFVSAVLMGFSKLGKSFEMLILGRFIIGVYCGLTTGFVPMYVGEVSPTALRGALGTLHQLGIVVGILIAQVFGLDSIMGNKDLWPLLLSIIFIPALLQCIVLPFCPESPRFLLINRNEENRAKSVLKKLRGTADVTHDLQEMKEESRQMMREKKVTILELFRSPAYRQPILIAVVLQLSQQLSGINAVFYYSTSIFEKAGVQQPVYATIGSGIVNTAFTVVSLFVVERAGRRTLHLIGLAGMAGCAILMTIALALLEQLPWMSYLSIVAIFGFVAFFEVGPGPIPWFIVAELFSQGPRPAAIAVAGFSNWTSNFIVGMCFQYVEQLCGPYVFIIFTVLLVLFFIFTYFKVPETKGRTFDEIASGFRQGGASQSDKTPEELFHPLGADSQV

Take `N#Cc1ccc2c(c1)CCN(CCC1CCC(NC(=O)Nc3cnc4ccccc4c3)CC1)C2` (configuration not stated): the inhibition in assay [1] turned out to be 2.8%; in assay [2], 3.15%; in assay [3], 2.03%.
As to `O=S(=O)(c1cc(Cl)ccc1Cl)N1CCCCC(c2ccc(C(F)(F)F)cc2)=N1`, the inhibition is 0.47% in assay [1], 2.66% in assay [2] and 5.01% in assay [3].
For `Cc1cc(=NN=Cc2ccc(F)cc2)c2cccc(C)c2[nH]1` the same measures were 3.22%, 2.28% and 3.02%.
As to `CC(C)(C)c1cc(CN2CCN(Cc3ccccc3)CC2)cc(C(C)(C)C)c1O`, the inhibition in assay [1] worked out at 1.34%; in assay [2] it was 2.9%; in assay [3], 2.7%.
For `O=C(Nc1ccc(C(F)(F)F)cc1)Nc1cccc([N+](=O)[O-])c1`, the results for the inhibition in assay [1], in assay [2] and in assay [3] were 2.81%, 2.48% and 3.51%, respectively.
As for `CC1(C)NC(N)=NC(=N)N1OCc1ccc(-c2ccccc2)cc1`, the results for the inhibition in assay [1], in assay [2] and in assay [3] were 6.01%, 5.93% and 3.79%, respectively.
Regarding `Cc1cc(Cc2ccc(S(=O)(=O)c3cc4c(cc3O)CCN(C)CC4)cc2)ccc1Cl`, the values for the inhibition in assay [1], in assay [2] and in assay [3] were -0.06%, 2.07% and 0.31%, respectively.
Turning to `COCCNCc1cccc(-c2cc3nccc(Nc4ccc(Oc5ccccc5)cc4)c3cc2Cl)c1`, the inhibition in assay [1] is -0.26%; in assay [2] it was 2.37%; in assay [3], 0.83%.
Regarding `COc1ccc(C2CC(c3cccs3)=NN2C(=O)COc2cccc(C(C)=O)c2)cc1OC` (configuration not stated), the inhibition was 0.04% in assay [1], -0.46% in assay [2] and -2.22% in assay [3].
As to `O=C(/C=C/c1cccc(Cl)c1)NCCCCCN1CCC(c2c[nH]c3ccccc23)CC1`, the inhibition came to 3.67% in assay [1], 6.67% in assay [2] and 0.06% in assay [3].
For `Oc1ccc2nc(Nc3ccccc3)nc(NCCc3ccccc3)c2c1`, in that order: 7.22%, 6% and 5.72%.
Turning to `COc1cc2c(cc1S(=O)(=O)c1ccc(NC(=O)Nc3ccc(F)cc3)cc1)CCN(C)CC2`, the inhibition was determined as 3.01% in assay [1], 2.22% in assay [2] and 3.04% in assay [3].
For `Cc1cc(N2CCCC2)nc(Nc2ccc(NC(=O)C(C)Oc3ccccc3)cc2)n1` (configuration not stated) the same measures were 10.6%, 15.9% and 7.47%.
Take `Cc1noc(C)c1-c1cccc(CNCc2ccc(-c3ccc(-c4nc5cccc(C)c5[nH]4)cc3)cc2)c1`: the inhibition was 2.03% in assay [1], 0.15% in assay [2] and -0.62% in assay [3].
For `Cc1cc(C=C(P(=O)(OC(C)C)OC(C)C)P(=O)(OC(C)C)OC(C)C)c2ccccc2c1O` the same measures were 6.71%, 7.2% and 1.63%.
With `Cc1c[nH]c(CCNC(=O)c2cc(-c3ccc(Cl)cc3)cs2)n1`, the values for the inhibition in assay [1], in assay [2] and in assay [3] were 2.64%, 0.26% and 2.79%, respectively.
Regarding `Cc1nc(C)c(-c2ccc(Oc3cccc(OC(F)(F)F)c3)cc2)c(O)c1Cl`, the inhibition in assay [1] was 2.22%; in assay [2] it was 2.75%; in assay [3], 2.84%.
Regarding `O=C(NCCCCN1CCN(c2ccc3c(c2)CCC3)CC1)c1ccc(NC(=O)c2ccc(Cl)cc2)cc1`, the inhibition in assay [1] worked out at 55.3%; in assay [2] it was 38.1%; in assay [3], 24.9%.
As for `COc1cc(C2CCN(CCCCNC(=O)c3ccc(NC(=O)c4ccc(Cl)c(Cl)c4)cc3)CC2)ccc1OC(C)C`, the inhibition in assay [1] is 1.53%; in assay [2] it was 4.29%; in assay [3], 1.53%.
As to `Cc1ccc(CN2CCCN(Cc3cccc(NC(=O)c4cc5ccccc5s4)c3)CC2)cc1`, the inhibition in assay [1] is -0.92%; in assay [2] it was -0.94%; in assay [3], -2.83%.
For `COc1ccccc1CNc1nc(Nc2ccccc2C)nc2ccccc12`, in that order: 38.4%, 54.5% and 14.4%.
For `Cc1cccc2c(C(=O)NC3CCN(Cc4ccccc4)CC3)cc(-c3cccnc3)nc12`, in that order: 1.6%, 1.08% and -0.31%.
For `Cc1c(NCCCNCc2cc(Cl)cc(Cl)c2Cl)[nH]c2ccccc2c1=O` the same measures were 10.6%, 9.36% and 8.22%.
In the case of `COc1ccc(C)cc1NC(=O)CSc1nc2cccnc2n1C1CCCCC1`, the figures for the inhibition in assay [1], in assay [2] and in assay [3] were 5.9%, 4.88% and 3.28%, respectively.
Take `Cc1ccc(C)c(Sc2ccc(NC(=O)CN3CCN(C(=O)c4ccco4)CC3)cc2)c1`: the figures for the inhibition in assay [1], in assay [2] and in assay [3] were 0.6%, 0.52% and 0.17%, respectively.
Turning to `COc1ccc2ccccc2c1C=NNc1ccnc2cc(Cl)ccc12`, the figures for the inhibition in assay [1], in assay [2] and in assay [3] were 1.99%, 0.95% and 1.17%, respectively.
For `Cc1ccc(C(C)C)c(Oc2cnc(NC(CO)c3ccccc3)nc2N)c1` (configuration not stated) the same measures were 9.07%, 8.83% and 8.45%.
For `O=C(C1CCN(c2nnnn2-c2ccccc2)CC1)N1CCc2ccccc2C1`, in that order: 13%, 15.6% and 14.1%.
For `CC(C)c1ccc(C=CC(=O)N2CCC(CCN3CCC(c4c[nH]c5ccccc45)CC3)CC2)cc1`, in that order: -1.34%, -1.09% and -0.06%.
As for `CC(=O)c1ccc(S(=O)(=O)N2CCC(C(=O)Nc3ccccc3N3CCCC3)CC2)cc1`, the inhibition in assay [1] was 0.87%; in assay [2], 0.67%; in assay [3] it was -0.38%.
For `CN(C)CCN(C)Cc1ccc(-c2cccc(NC(=O)c3cccc(C#N)c3)c2)cc1`, in that order: 15.4%, 10.9% and 8.24%.
`O=c1c(NCCCN(Cc2ccc(F)cc2)c2ccccn2)c(NCc2cccnc2)c1=O`: the inhibition in assay [1] worked out at 1.33%; in assay [2], 1.81%; in assay [3] it was 1.65%.
On to `CCCCCOc1ccc(C(O)C(CCC(CN2CCCCCC2)C(O)c2ccc(OCCCCC)cc2)CN2CCCCCC2)cc1` (configuration not stated), for which the inhibition in assay [1] was 3.22%; in assay [2] it was 2.73%; in assay [3] it was 1.43%.
For `CN1Cc2ccc(NS(=O)(=O)c3ccc(-c4ccoc4)cc3)cc2C1`, in that order: -2.45%, -1.72% and -3.6%.

Broadly, the inhibition is the change of the read-out against control, counted positive when it falls.

For the origin of these results see ChEMBL document CHEMBL3433997, “St. Jude Leishmania screening dataset” (2016).
